# Results: PubChem BioAssay (NCATS)
# Where “and” joins values, the source holds several entries; their conditions need not be identical. Equal values may be shown once. Values without a mark were called inactive. Records with an inconclusive call do not appear. A call without a number means that no potency is given here. Calls of active or inactive are those of the source. Unless noted, calls come from the whole dose curve; as a rule, active = well fitted curve in the direction sought with a large enough effect; inconclusive = small, poorly fitted or top-dose-only effect, or another doubt; inactive = no such curve, though single readings can be large; an effect the other way counts as inactive or inconclusive.
# What was measured:
# [1] = Cell Viability - SK-N-SH (AID 435; calls by dose curve;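 note: potency is the fitted concentration of half-maximal effect; compound exposure lasted 40 h at 37 °C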); settings: SK-N-SH neuroblastoma cell viability qHTS
# Method in brief: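 Luminescent ATP signal served as the viability read-out after 40 hours of compound treatment of human neuroblastoma SK-N-SH cells. Concentration-response data, scaled between DMSO and 100 uM tamoxifen, gave AC50 values by standard Hill modeling.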
# [2] = Cell Viability - H-4-II-E (AID 543); settings: H-4-II-E rat hepatoma viability; series mostly up to 92.2 µM; note: nearly all actives have a fitted effect of over 35% in size
# Method in brief: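 Rat hepatoma H-4-II-E cells, 1500 per well, treated 40 h at 37 °C in complete medium. Cellular ATP read by CellTiter-Glo luminescence; AC50 from Hill fits of concentration-response.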
# [3] = Cell Viability - Renal Proximal Tubule (AID 545); settings: renal proximal tubule cells viability; series mostly up to 91.7 µM; note: nearly all actives have a fitted effect of over 40% in size
# Method in brief: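 Luminescent ATP signal (CellTiter-Glo) served as the viability read-out after 40 hr compound exposure of freshly isolated rat proximal tubule cells at 37 °C. Concentration-dependent ATP loss was fitted with the Hill equation to give AC50.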
# [4] = Cellular Toxicity (caspase-3) N2a (AID 665); settings: N2a cells, luminescence, normalized: DMSO 0%, 10 µM staurosporine 100%; series mostly up to 92.2 µM;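 note: compound exposure lasted 16 h at 37 °C before readout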
# Method in brief: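 Mouse N2a neuroblastoma cells, 1500 per well, treated 16 h at 37 °C in complete medium; caspase-3/7 activity by Caspase-Glo luminescence after 1 h. Normalized to DMSO and 10 uM staurosporine; AC50 from Hill fits.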
# [5] = Cellular Toxicity (caspase-3) Renal Proximal Tubule (AID 667); settings: renal proximal tubule cells; series mostly up to 91.7 µM;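 note: cells exposed to compound for 16 hours at 37 °C before detection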
# Method in brief: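 AC50 derived by standard Hill fit of concentration-response data, normalized between DMSO basal and 10 uM staurosporine as 100% stimulation. Cells: primary rat kidney proximal tubule, 16 h treatment at 37 °C.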
# [6] = Cell Viability - LYMP2-015 (AID 971); settings: LYMP2-015 lymphoblastoid cell viability; series mostly up to 92.2 µM; note: nearly all actives have a fitted effect of over 55% in size
# Method in brief: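 LYMP2-015 human lymphoblastoid cells (2500/well) in complete medium, compound-treated 24 h at 37 C; viability read as cellular ATP by CellTiter-Glo luminescence after 30 min at room temperature. AC50 from Hill-equation fits of qHTS concentration-response data.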
# [7] = Cell Viability - LYMP2-023 (AID 975); settings: LYMP2-023 lymphoblastoid cell viability; series mostly up to 92.2 µM;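 note: cellular ATP measured by luciferase luminescence as viability proxy; nearly all actives have a fitted effect of over 55% in size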
# Method in brief: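 LYMP2-023 human lymphoblastoid cells, 2500/well, preincubated 5 hr at 37 C, then compound-treated 24 hr at 37 C in complete medium. CellTiter-Glo luminescence (ATP) after 30 min at room temperature; AC50 from Hill-equation fits; tetraoctylammonium bromide positive control.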
# [8] = Cell Viability - LYMP2-022 (AID 987); settings: LYMP2-022 lymphoblastoid cell viability; series mostly up to 92.2 µM; note: nearly all actives have a fitted effect of over 55% in size
# Method in brief: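 LYMP2-022 lymphoblastoid cells (2500/well, complete medium) were treated with compounds for 24 hours at 37 C; intracellular ATP was then read by CellTiter-Glo luminescence after 30 min at room temperature. AC50 values were derived from Hill-equation fits.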
# [9] = biological target: Vitamin D3 receptor (Homo sapiens) (UniProt P11473); test: qHTS assay for small molecule antagonists of vitamin D receptor signaling (AID 588541; calls by dose curve;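 note: receptor activated by calcitriol during compound treatment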); settings: HEK293T VDR-UAS-bla, beta-lactamase ratio, antagonist mode; series mostly up to 76.7 µM
# Vitamin D3 receptor (Homo sapiens), sequence (P11473 whole entry, looked up): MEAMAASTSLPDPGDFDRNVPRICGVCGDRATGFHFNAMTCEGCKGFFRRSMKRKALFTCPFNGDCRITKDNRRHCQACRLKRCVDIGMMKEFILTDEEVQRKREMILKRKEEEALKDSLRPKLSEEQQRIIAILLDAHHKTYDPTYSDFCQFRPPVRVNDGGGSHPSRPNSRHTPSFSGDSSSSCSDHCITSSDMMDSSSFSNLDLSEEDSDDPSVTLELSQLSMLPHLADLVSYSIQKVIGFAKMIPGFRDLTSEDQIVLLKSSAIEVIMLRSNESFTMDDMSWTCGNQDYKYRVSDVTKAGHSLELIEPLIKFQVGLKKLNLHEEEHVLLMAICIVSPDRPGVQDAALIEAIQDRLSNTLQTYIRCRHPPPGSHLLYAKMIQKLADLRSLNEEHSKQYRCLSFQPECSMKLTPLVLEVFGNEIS
# Method in brief: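 Antagonist-mode beta-lactamase reporter assay: HEK293T VDR-UAS-bla cells were exposed to titrated compound alongside 1-alpha,25-dihydroxyvitamin D3 at 3 nM final for 16 h. Values were normalized to the 50 nM agonist control and DMSO basal, with IC50 and efficacy from Hill equation fits.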
# [10] = biological target: Thyroid hormone receptor beta (Homo sapiens) (UniProt P10828); test: qHTS assay for small molecule agonists of thyroid hormone receptor beta signaling (AID 588545; calls by dose curve); settings: TR-UAS-bla GripTite HEK 293, beta-lactamase ratio, agonist mode, 18 h; series mostly up to 76.7 µM
# Thyroid hormone receptor beta (Homo sapiens), sequence (P10828 whole entry, looked up): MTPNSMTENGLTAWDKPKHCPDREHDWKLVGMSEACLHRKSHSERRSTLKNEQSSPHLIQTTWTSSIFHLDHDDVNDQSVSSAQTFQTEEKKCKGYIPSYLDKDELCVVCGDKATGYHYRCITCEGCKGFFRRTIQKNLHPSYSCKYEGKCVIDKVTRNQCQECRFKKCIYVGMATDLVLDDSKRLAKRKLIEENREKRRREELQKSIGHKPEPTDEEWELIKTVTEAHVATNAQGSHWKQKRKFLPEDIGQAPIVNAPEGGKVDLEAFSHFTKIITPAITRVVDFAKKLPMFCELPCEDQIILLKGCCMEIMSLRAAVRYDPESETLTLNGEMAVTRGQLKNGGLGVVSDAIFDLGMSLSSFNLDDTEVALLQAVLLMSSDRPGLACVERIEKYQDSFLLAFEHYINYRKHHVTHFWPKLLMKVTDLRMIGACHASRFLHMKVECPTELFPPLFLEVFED
# Method in brief: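 Beta-lactamase reporter activity under TR response element control is measured in HEK 293 cells after 18 hrs compound exposure. Signal is ratiometric CCF4 fluorescence, 460/530 nm.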
# [11] = qHTS assay for small molecule disruptors of the mitochondrial membrane potential - 1 hr assay (AID 651754; calls by dose curve; note: nearly all actives have a fitted effect of over 35% in size; note: potency is the fitted concentration of half-maximal effect); settings: series mostly up to 92.2 µM
# Method in brief: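 HepG2 cells, attached overnight, were exposed to compound for 1 hr at 37C, then stained 30 min with a potentiometric dye. Ratio of red aggregate (590nm) to green monomer (535nm) fluorescence reports membrane potential; collapse shifts signal toward green.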
# [12] = qHTS assay for small molecule disruptors of the mitochondrial membrane potential - 5 hr assay (AID 651755; calls by dose curve; note: nearly all actives have a fitted effect of over 40% in size; note: potency is the fitted concentration of half-maximal effect); settings: JC-1-type ratio dye; series mostly up to 92.2 µM
# Method in brief: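 HepG2, 2,000 cells/well, overnight attach; cpd or DMSO 5 hr, 37C/5% CO2; Mito-MPS 30 min 37C; fluor 490/535 + 540/590 nm.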
# [13] = qHTS assay for environmental chemicals that activate the Aryl hydrocarbon Receptor (AhR) signaling pathway (AID 651777); settings: 1A2-DRE human hepatoma cells, luciferase, 24 h; activation: stronger effect = higher value; note: nearly all actives have a fitted effect of over 15% in size
# Method in brief: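 Stable CYP1A2 promoter/DRE-luciferase human hepatoma line treated 24 hr; One-Glo luminescence, 30 min RT.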
# [14] = qHTS assay for small molecule agonists of the antioxidant response element (ARE) signaling pathway measured by Nrf2-dependant transcriptional activity (AID 720636; active = well fitted curve in the direction sought with a large enough effect in the repeat runs; an effect the other way counts as inactive or inconclusive;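 note: HepG2 cells with an ARE-driven luciferase reporter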); settings: ARE-luc HepG2, Nrf2 luciferase reporter, 16 h; series mostly up to 92.4 µM
# Method in brief: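 Reporter gene assay, HepG2 ARE-luc: 16 hr compound, 37 C, 5% CO2; read-out luciferase luminescence.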
# [15] = qHTS assay for small molecule agonists of the antioxidant response element (ARE) signaling pathway measured by Nrf2-dependant transcriptional activity - cell viability counter screen (AID 720653; active = well fitted curve in the direction sought with a large enough effect in the repeat runs; an effect the other way counts as inactive or inconclusive); settings: ARE-bla HepG2 viability, CellTiter-Glo ATP luminescence, 16 h; stronger effect = lower value
# Method in brief: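 Cytotoxicity counter screen: intracellular ATP quantified by CellTiter-Glo luminescence in the same ARE-bla HepG2 plates, after 16 h compound exposure and a 2 h beta-lactamase substrate step.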
# [16] = qHTS assay for cell viability of HEK293 cells (AID 743288); settings: ATP luminescence (CellTiter-Glo), 18 h, stronger effect = lower value; note: nearly all actives have a fitted effect of over 50% in size
# Method in brief: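 HEK293 parental, 2,000 cells/well; ≥5 h pre-incubation 37 C; pintool compound addition; 18 h, 37 C; CellTiter-Glo 30 min RT; luminescence read.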
# [17] = Cellular Toxicity (caspase-3) SHSY5Y (AID 657); settings: SH-SY5Y caspase-3 activation, DMSO zero, 10 µM staurosporine = 100%; series mostly up to 91.7 µM;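 note: cells exposed to compound for 16 hours at 37 °C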
# Method in brief: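 qHTS, SH-SY5Y, 1500 cells/well, 5 h pre-incubation 37 °C; compound 16 h 37 °C; Caspase-Glo 3/7 1 h RT; luminescence. Norm.: DMSO = 0, 10 uM staurosporine = 100%. Hill fit → AC50.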
# [18] = Cell Viability - LYMP2-009 (AID 968); settings: LYMP2-009 lymphoblastoid cell viability; series mostly up to 92.2 µM; note: nearly all actives have a fitted effect of over 55% in size
Compound,Potency [1],Potency [2],outcome [3],outcome [4],outcome [5],Potency [6],Potency [7],Potency [8],outcome [9],Potency [10],Potency [11],Potency [12],activation [13],Potency [14],max response [15],max response [16],outcome [17],Potency [18]
CC(=O)CCC(C)=O,> 92 µM,inactive,inactive,inactive,inactive,inactive,inactive,inactive,inactive,inactive,inactive,inactive,1.06%,inactive,0.0815%,-8.83%,–,–
Nc1ccc2ccccc2c1,> 92 µM,inactive,–,inactive,–,–,–,inactive,inactive,inactive,inactive,inactive,–,inactive,-2.01%,–,inactive,–
CCOC(=O)CBr,> 92 µM,–,inactive,inactive,inactive,inactive,inactive,inactive,inactive,inactive,inactive,inactive,-0.43%,inactive,1.03%,-5.15%,inactive,inactive
C=CC(=O)OC,> 92 µM,inactive,–,inactive,inactive,inactive,inactive,–,inactive,inactive,inactive,inactive,1.42%,inactive,8.65%,4.03%,inactive,inactive
CC12CC1(C)C(=O)N(c1cc(Cl)cc(Cl)c1)C2=O (configuration not stated),> 92 µM,inactive,inactive,inactive,inactive,inactive,inactive,inactive,inactive,inactive,–,–,-0.0704% and 1.05%,inactive,-1.37% and -4.13%,5.03% and -17.6%,–,inactive
Cc1ccc(OP(=O)(Oc2ccc(C)cc2)Oc2ccc(C)cc2)cc1,> 92 µM,–,–,inactive,inactive,–,inactive,inactive,inactive,inactive,9.44 µM (active),13.3 µM (active),5.07% and 5.6%,inactive,-0.985% and -5.89%,-12.3% and -24.8%,–,inactive
O=C(Cl)OCc1ccccc1,> 92 µM,inactive,inactive,inactive,–,–,inactive,–,inactive,–,inactive,inactive,0.249%,inactive,–,-3.33%,inactive,inactive
CCOP(=O)(OCC)OCC,> 92 µM,inactive,inactive,inactive,–,inactive,inactive,–,inactive,inactive,inactive,inactive,-0.171% and -0.669%,inactive,-1.09% and -8.89%,5.7% and 3.95%,inactive,inactive
Oc1ccc(Cl)c(Cl)c1Cl,> 92 µM,inactive,inactive,–,inactive,inactive,inactive,inactive,inactive,–,42.2 µM (active),–,–,inactive,13.8%,–,inactive,inactive
S=C1NCCN1,> 92 µM,inactive,inactive,inactive,inactive,inactive,inactive,inactive,inactive,inactive,–,–,4.55% and -3.06%,inactive,4.7% and 5.28%,4.6% and 3.06%,inactive,inactive
